High-throughput results (PubChem)
TDP1 cell noCPT: qHTS for Inhibitors of human tyrosyl-DNA phosphodiesterase 1 (TDP1): qHTS in cells in absence of CPT; DT40 Tdp1-/- hTDP1 cells, no CPT, ATP luminescence, 48 h; Potency, µM (doses to about 46.2 µM), without a hit: top-dose activity change, negative = growth inhibition, most hits filed as inhibitors; AID 686978, 2013; 420,000 tested, 15% active; also: potency is read from the fitted curve at half-maximal effect; % is scaled to controls: 0 for no effect and ±100 for the full control effect; nearly all actives have a fitted effect of over 55% in size
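Growth kinetics read by CellTiter-Glo luminescence after ≥48 hr at 37 °C. Cells: DT40 Tdp1-/- stably carrying human TDP1, 400 per well, compound exposure in the absence of CPT (DMSO vehicle).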
TDP1 block: inhibitors of human tyrosyl-DNA phosphodiesterase TDP1; Q9NUW8; recombinant TDP1, AlphaScreen DNA substrate cleavage; Potency, µM (doses to about 130 µM), for inactives: at the highest dose activity change, negative = inhibition, usual class: inhibitors; 350,000 tested, 0.28% active; also: potency is read from the fitted curve at half-maximal effect; % is scaled to controls: 0 for no effect and ±100 for the full control effect; nearly all actives have a fitted effect of over 40% in size
Target sequence (Q9NUW8 whole entry, looked up): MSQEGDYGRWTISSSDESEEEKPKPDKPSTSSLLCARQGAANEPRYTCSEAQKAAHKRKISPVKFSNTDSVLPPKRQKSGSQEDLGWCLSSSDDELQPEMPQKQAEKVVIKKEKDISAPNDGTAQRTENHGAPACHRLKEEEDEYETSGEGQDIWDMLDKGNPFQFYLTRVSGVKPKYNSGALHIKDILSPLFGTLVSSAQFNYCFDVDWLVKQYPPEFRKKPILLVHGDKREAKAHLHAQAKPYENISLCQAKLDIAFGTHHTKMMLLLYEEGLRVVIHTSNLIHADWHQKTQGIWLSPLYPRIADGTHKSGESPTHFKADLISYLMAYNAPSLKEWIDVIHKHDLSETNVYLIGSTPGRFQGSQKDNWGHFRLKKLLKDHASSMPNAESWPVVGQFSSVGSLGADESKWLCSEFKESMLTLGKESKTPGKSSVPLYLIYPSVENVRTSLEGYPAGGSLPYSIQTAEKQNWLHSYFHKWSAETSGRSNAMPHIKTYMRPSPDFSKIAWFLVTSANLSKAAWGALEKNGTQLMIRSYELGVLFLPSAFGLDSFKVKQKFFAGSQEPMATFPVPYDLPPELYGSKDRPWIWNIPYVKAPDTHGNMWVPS
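Recombinant E. coli-expressed Tdp1 (1 nM) preincubated with compound 15 min at RT, then 5'-biotin/3'-phosphotyrosine-FITC DNA substrate (15 nM) added for 5 min. AlphaScreen beads (10 ug/ml) added, 10 min RT; tyrosine-FITC cleavage read as signal loss.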
HepG2 viability: counter-screen for TGF-b inhibitors: cytotoxicity in HepG2 cells | 410,000 tested, 0.76% active | AID 588856 | HepG2 CAGA-GFP viability, ATP luminescence, 18 h | Potency, µM (highest dose often 46.1 µM), for inactives: at the highest dose activity change, negative = cytotoxicity, usual class: cytotoxic; also: potency is read from the fitted curve at half-maximal effect
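CellTiter-Glo luminescence gave cytotoxicity after 18 hours at 37 degrees C. The cells were HepG2 CAGA-GFP in 1% FBS DMEM, stimulated with 500 pg/mL TGF-beta after compound addition. %Activity was normalised to no-cell wells (complete cell-killing) and DMSO (no toxicity), and curves were fitted and classified.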
TGFb inhibitor: blocks TGF-b signaling; HepG2 CAGA-GFP TGF-b/SMAD3 reporter, GFP fluorescence, 18 h; TGF-beta stimulated, 500 pg/mL final; Potency, µM (series often up to 46.1 µM), for the others: top-dose activity, negative = inhibition, most hits filed as inhibitors; 410,000 tested, 1.2% active; also: potency is read from the fitted curve at half-maximal effect; % is scaled to controls: 0 for no effect and ±100 for the full control effect; nearly all actives have a fitted effect of over 65% in size
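Per well, imaged GFP fluorescence of HEPG2 CAGA-GFP cells gives the signal; cells get compound, then TGF-beta (500 pg/mL final), 18 h at 37 degrees C; %Activity versus -TGF-beta and +DMSO controls.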
IL1B secr inh: blocks inflammasome-driven IL-1 beta release; THP-1 LPS/ATP IL-1B secretion, AlphaLISA, 16 h; stronger effect = lower value; activity change, % at 57.5 µM; 360,000 tested, 4.7% active; AID 743279; in the data active = activity change below about -50%; inconclusive = mostly about -30% to -49%; also: % is scaled to controls: 0 for no effect and ±100 for the full control effect
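THP-1 cells pretreated 1 hr with compounds (up to 57.5 uM final), then stimulated with LPS (250 ng/mL final) plus ATP (1.25 mM final); secreted IL-1B measured by AlphaLISA after 16 hr, decreased signal indicating inhibition.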
DT40 TDP1 CPT: growth inhibition of DT40 Tdp1-/-;hTDP1 cells with camptothecin (screen for TDP1 inhibitors); 420,000 tested, 12% active; chicken DT40 Tdp1-/-;hTDP1 cells + 20 nM CPT, ATP luminescence, 48 h; Potency, µM (titrated, usually from 46.2 µM), without a hit: top-dose activity change, negative = growth inhibition, actives largely listed as inhibitors; also: potency is read from the fitted curve at half-maximal effect; % is scaled to controls: 0 for no effect and ±100 for the full control effect; nearly all actives have a fitted effect of over 55% in size
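Chicken DT40 Tdp1-/- cells stably complemented with human TDP1 were seeded at 400 cells/well in medium containing 20 nM camptothecin, exposed to pin-transferred compounds, and grown at 37 °C for at least 48 hr. Viability was read as ATP luminescence.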
Numbers without * were called inactive; ? = inconclusive; . = not tested or not shown; ! = not confirmed by another sample; [ ] = another dose, or the depositor's remark. Sampled rows, rich in hits. Any-hit rate of the full collection: about 19%. Unless noted, calls follow the shape of the dose curve; as a rule, active = well fitted curve in the direction sought with a large enough effect; inconclusive = small, poorly fitted or top-dose-only effect, or another doubt; inactive = no such curve, though single readings can be large; an effect the other way counts as inactive or inconclusive.

SMILES | TDP1 cell noCPT | TDP1 block | HepG2 viability | TGFb inhibitor | IL1B secr inh | DT40 TDP1 CPT
COCCCNC(=O)c1sc2ncn(CC(=O)Nc3ccc(C)c(Cl)c3)c(=O)c2c1C | 21µM* | -1% | -7% | -20% | 17 | ?
Cc1ccc(Cl)cc1NC(=O)N1CCC(CN2CCc3ccccc3C2)CC1 | -13% | -6% | 2% | 6% | . | -11%
Cc1ccc2nc(N3CCN(C(=O)c4ccccc4F)CC3)c(C#N)cc2c1 | ? | . | -24% | ? | -4 | ?
Cc1cc(CN2CCN(CCC#N)CC2)c(O)c(C2(C)CCCCC2)c1 | 21µM* | 2% | -42% | 0% | -2 | 16µM*
O=C(CSc1nc2sc3c(c2c(=O)n1-c1ccccc1)CCCC3)N/N=C/c1ccccc1C(=O)O | 2% | 22µM* | -4% | -3% | -12 | -3%
O=C(CSc1nc2ccc(Nc3nc(N4CCCC4)nc(N4CCCC4)n3)cc2s1)NCc1ccco1 | 6.5µM* | . | -2% | 16% | 0 | 5.8µM*
Cc1ccc(C(=O)Nc2nnc(NC(=S)Nc3ccccc3)s2)cc1 | 21µM* | . | -35% | -16% | -20 | ?
O=C(CN1C(=O)NC2(CCCC2)C1=O)Nc1cc(S(=O)(=O)N2CCCCC2)ccc1Cl | ? | 0% | -18% | 4% | -5 | ?
N/C(=N\OC(=O)Nc1ccc(Cl)cc1)c1ncc(C(F)(F)F)cc1Cl | -27% | 0% | -3% | 7% | -1 | -15%
OCC1OC(n2cnc3c(=S)nc[nH]c32)C(O)C1O (stereo not drawn) | ? | -4% | -40% | 10µM*! | . | 10µM*!
c1ccc(Cn2ncc3c(N4CCN(c5ccccc5)CC4)ncnc32)cc1 | 16µM* | . | -12% | -6% | ? | 18µM*
Cc1ccc(C)n1-c1ccc(C(=O)NCC2CCCO2)cc1 (stereo not drawn) | 13µM* | 6% | -19% | 1% | ? | 13µM*
O=C(Nc1ccc2c(c1)CCC2)c1ccc(F)c(S(=O)(=O)N2CCOCC2)c1 | 23µM* | 5% | -15% | -17% | 3 | ?
Cc1nn(-c2ccccc2)c(Cl)c1C1C(C#N)=C(N)OC2=C1C(=O)CC(C)(C)C2 (stereo not drawn) | ? | 5% | 27% | -5% | 34 | ?
O=C(CNC(=O)c1ccccc1F)OCC(=O)c1ccc(Cl)s1 | 6% | 4% | 4% | 0% | 13 | -5%
CC(C)CCNC(=O)C(=O)Nc1cc2c3c(c1)CCC(=O)N3CCC2 | 12% | 0% | -2% | -2% | -7 | -3%
Cc1ccc(-c2nnc(NC(=O)CCS(=O)(=O)c3ccccc3)o2)c(C)c1 | -16% | . | -7% | 0% | -6 | -18%
CCc1cccc(OCC(=O)Nc2ccccc2N2CCCC2)c1 | ? | 12% | 4% | 3% | -7 | ?
CC(C)n1nnnc1C1c2ccccc2C(=O)N1CCc1c[nH]c2ccccc12 (stereo not drawn) | ? | . | . | . | -1 | ?
CC(=O)c1ccc(NC(=O)c2ccc(CN3C(=O)CCn4nc(C)cc43)cc2)cc1 | -5% | 3% | 7% | -20% | . | -10%
CCC(=O)N1CCN(c2ccccc2NC(=O)COc2ccc(C(C)C)cc2)CC1 | 16µM* | 1% | -27% | ? | 0 | ?
COc1ccc(C2CC(c3ccccc3)=NN2C(=S)Nc2ccccc2)cc1 (stereo not drawn) | ? | 3% | 4% | 0% | -18 | ?
CC(C)(C)OC(=O)N1CCC(c2c(C(=O)N3CCN(c4ccccn4)CC3)cnn2-c2ccccc2Cl)CC1 | 18µM* | 6% | -24% | ? | . | ?
CCc1ccc(S(=O)(=O)c2nnn(-c3cccc(C)c3)c2N)cc1 | 15µM* | 2% | -2% | -9% | . | 21µM*
CCc1ccccc1NC(=O)Cc1c(C(=O)O)[nH]c2ccc(Cl)cc12 | -1% | 0%[12.3 µM] | 0% | 10% | . | -3%
SMILES | TDP1 cell noCPT | TDP1 block | HepG2 viability | TGFb inhibitor | IL1B secr inh | DT40 TDP1 CPT
CC(=O)Nc1nc(-c2cccs2)cs1 | -13% | 2% | 2% | 7% | 7 | 6%
COc1cccc2c1Oc1ncccc1N(C(=O)CCC(=O)NCc1ccc(OC(C)C)cc1)C2 | ? | 4% | -17% | ? | . | ?
O=C(COc1ccccc1)Nc1nc2c(s1)CCCC2 | ? | . | 0% | -21% | -20 | ?
N[C@@H](C(=O)O)[C@@H](CC(=O)O)c1ccc(Cl)cc1 | -24% | -4% | . | . | . | 7%
O=C(N[C@@H]1C/C=C\C[C@@H](CC(=O)N(CCO)Cc2ccccc2)C(=O)N[C@@H](c2ccccc2)COC1=O)OCC1c2ccccc2-c2ccccc21 | 6.5µM* | 0% | 3% | ? | 9 | 7.3µM*
COc1cccc(-c2nc(N3CCCC3)c3ccccc3n2)c1O | 12µM* | 7% | 0% | -3% | 16 | 18µM*
COc1cc(NC(=O)Cn2cnc3c(SC)nc(N)nc32)cc(OC)c1OC | -18% | 1% | -39% | -4% | 9 | -25%
Cc1ccc(OCc2ccc(C(=O)NCC3CCCO3)cc2)cc1C (stereo not drawn) | ? | -2% | -17% | 0% | 3 | ?
CC[C@H](C)[C@@H](NC(=O)O[C@H]1C(=O)c2ccc(OC)cc2O[C@@H]1c1ccc2c(c1)OCO2)C(=O)OC | . | 6% | . | . | . | .
CC(Sc1nc2ccccc2s1)C(=O)N(C)Cc1ccccc1 (stereo not drawn) | -27% | -17% | -32% | 0% | -67* | -5%
COc1ccc(-c2nc3ccccn3c2CN2CCN(c3ccccc3F)CC2)cc1 | 23µM* | 6% | -43% | ? | 24 | ?
O=C(Cn1cnc([N+](=O)[O-])c1)Nc1cc(Oc2ccc(Cl)cc2Cl)cc([N+](=O)[O-])c1 | 16µM* | 5% | -113% | ? | -58* | 16µM*
O=C(c1ccc(Cl)cc1)C1CCCN(Cc2cccn2-c2ccccn2)C1 (stereo not drawn) | ? | 8% | -38% | -1% | -80* | 9.2µM*
CCc1ccccc1NC(=O)c1cc2nc(-c3ccc(Br)cc3)cc(C(F)(F)F)n2n1 | ? | -4% | -19% | 0% | . | ?
O=C(O)C1CC=CC2CCN(C3CC3)C(=O)C21 (stereo not drawn) | . | 10% | -12% | 1% | . | .
CCN(CC)CC(=O)Nc1ccc2c(c1)N(C(=O)CN(CC)CC)c1ccccc1CC2 | ? | 2% | -35% | 3% | ? | ?
NS(=O)(=O)c1ccc(N2N=C(c3ccc(Br)cc3)CC2c2ccc(F)cc2)cc1 (stereo not drawn) | ? | -11% | 20µM* | ? | -76* | ?
N=c1sccn1CC(=O)Nc1cccc(S(N)(=O)=O)c1 | 11% | 5% | -2% | 1% | -24 | 8%
Cc1ccc(C)c(S(=O)(=O)N2CCN(c3nc(-c4cccnc4)nc4ccccc34)CC2)c1 | 6.5µM* | 1%[56.1 µM] | -30% | -22% | 0 | 8.2µM*
COCCN1C(=O)COc2ccccc2C1C(=O)NC(C)(C)C (stereo not drawn) | 0% | . | . | . | 14 | -4%
